# Measurements: PubChem BioAssay AID651550 (National Center for Advancing Translational Sciences (NCATS), 2012)
# In all, about 360,000 compounds went through this assay and about 1,100 (0.31%) were called active. The full list was thinned out, with actives kept by preference. A number with no mark means an inactive call. Rule as the data show it: active = activity change below about -80%; inconclusive = mostly about -51% to -80%; inactive = weaker than that.
# Target: RAC-alpha serine/threonine-protein kinase (Homo sapiens) (UniProt P31749)
# Experiment: HTS Assay for Inhibitors of Akt Phophorylation: Primary Screen
# Conditions: Neuro2A IGF-stimulated pAkt S473 HTRF, 20 min; at 50 µM, hits give low values
# Excerpt: The serine/threonine protein kinase Akt (protein kinase B) regulates various cellular processes, including cell survival, growth, proliferation, migration and differentiation. It has been well established that Akt is activated through two essential steps involving membrane translocation and phosphorylation. Cytosolic Akt is recruited to the plasma membrane via the interaction between the PH domain and membrane PIP3 produced by phosphoinositide-3 kinase (PI3K) upon growth factor receptor stimulation. The membrane-Akt interaction results in conformational changes of Akt, enabling its activation through phosphorylation at T308 in the kinase domain and at S473 in the C-terminal hydrophobic motif by PDK1 and mTOR-rictor complex (mTORC2), respectively. […] These findings indicate that S473 phosphorylation, as an important modulator of Akt activation, may be a valuable drug target for cell growth, survival, proliferation and differentiation. These inhibitors also may have significant therapeutic potential with fewer side effects, especially for the conditions involving hyperactive Akt signaling, such as cancer and Alzheimer's disease.
# To this end, a miniaturized assay was developed to be screened against the Molecular Libraries Small Molecule Repository (MLSMR).
# NIH Chemical Genomics Center [NCGC]
# NIH Molecular Libraries Probe Centers Network [MLPCN]
# Assay Submitter (PI): Hee-Yong Kim, National Institute on Alcohol Abuse and Alcoholism
# 3 uL of Neuro2A cell suspension in DMEM containing 0.5% FBS and […] antibiotics mix was plated in a white solid bottom tissue culture-treated 1536-well plate (Greiner Bio-One, Monroe, NC) at 4,500 cells per well and incubated overnight at 37 deg C. 23 nL/well of compound solutions in DMSO was added with Pintool transfer (Kalypsis, San Diego, CA) at single […] final concentration. Then, the cells were stimulated with 1.5 uL of IGF (6 nM final concentration) and incubated at 37 deg C for 20 min. The reaction was terminated by the addition of 1.5 uL blocking reagent mixed with lysis buffer (1:25 correspondingly) provided with HTRF(R) Phospho Akt (Ser473) kit (Cisbio US, Bedford, MA), with following incubation for 50 min at ambient temperature. The detection HTRF conjugates from the kit were prepared according to the protocol, pre-mixed 1:1 prior to dispensing, and 2 uL/well was added with BioRAPTR FRD dispenser (Beckman Coulter). The assay plates were incubated for 24 hours at ambient temperature, and the HTRF fluorescence was measured using Envision plate reader (PerkinElmer) with excitation at 330nm, emission at 615nm (Eu(3)-Cryptate donor signal) and 665nm (d2 acceptor signal). The ratio of […] was calculated for each well.
# % is scaled to controls: 0 for no effect and ±100 for the full control effect.
row,Compound,activity change
1,Cc1ccc2c(c1)N(CC(=O)N(Cc1ccccn1)Cc1ccco1)C(=O)C(C(C)C)O2 (stereo unspecified),1.92%
2,O=C(C(Cc1ccccc1)n1cccc1)N1CCN(C2CCCCC2)CC1 (stereo unspecified),inactive
3,CC1CCCCC1NC(=O)CCS(=O)(=O)c1cccc2nonc12 (stereo unspecified),-123% (active)
4,C=CCC1(C(=O)N(C)Cc2ccccc2)CCN(C(=O)OC(C)(C)C)CC1,inactive
5,CCOC(=O)NC(=O)CSc1nnc(SCCC(=O)O)s1,inactive
6,COc1cccc(N(CC(=O)N2CCc3ccccc3C2)S(C)(=O)=O)c1,-106% (active)
7,CSCCC(C(=O)NC(C)(C)C)n1c(-c2ccccc2)nc2ccccc21 (stereo unspecified),inactive
8,Cc1ccc2nc(Nc3ncc4c(n3)CC(C)(C)CC4=O)nc(C)c2c1,inactive
9,NC(=O)c1c(NC(=O)CSc2nnc(-c3ccco3)n2N)sc2c1CCCC2,inactive
10,CN(c1cccc(NC(=O)c2ccc(CN3CCc4ccccc4C3)cc2)c1)S(C)(=O)=O,inactive
11,CCOC(=O)C1CCN(C(=O)C2CCN(S(=O)(=O)c3c(C)noc3C)CC2)CC1,inactive
12,O=C(NC1CCCCC1)C(c1cc2ccccc2o1)n1c(=O)c(-c2ccco2)nc2ccccc21 (stereo unspecified),inactive
13,C=Cc1ccc(C(=O)N2CCCC(CCC(=O)N3CCN(c4ccccn4)CC3)C2)cc1 (stereo unspecified),inactive
14,CN(C)c1ccc(Nc2c3c4c(cccc4n(C)c2=O)C(=O)c2ccccc2-3)cc1,inactive
15,Cc1ccc(F)cc1NC(=O)CSCc1c(C)noc1C,inactive
16,CC(=O)Cc1nsc(NC(=O)c2ccc(Cl)cc2Cl)n1,inactive
17,O=C(Cn1cc(C(=O)c2cccs2)c2ccccc21)NCc1cccs1,-110% (active)
18,Cc1cc(-c2ccccc2)nc(N2CCC(C(=O)NC34CC5CC(CC(C5)C3)C4)CC2)n1,-97.3% (active)
19,O=C(COC(=O)CCC(=O)c1cccs1)NCc1ccco1,-115% (active)
20,COc1ccc2ccccc2c1CNCc1ccccn1,inactive
21,Cc1cc(NC(=O)CSc2nc3c(cc2C#N)CCCCC3)no1,inactive
22,COCCn1c(-c2ccc(OC)c(OC)c2)nc2ccccc21,-119% (active)
23,Cc1ccc(N(C(=O)CNC(=O)c2ccco2)C(C(=O)NC2CCCC2)c2ccncc2)cc1 (stereo unspecified),inactive
24,CSc1ccc(-c2c(C#N)c(N)nc3c2c(C)nn3-c2ccccc2)cc1,-83.6% (active)
25,Cc1cccc(C(=O)OC(C)CN2CCCC2)c1 (stereo unspecified),inactive
26,CO[C@@H]1CN(C)C(=O)c2cc(NC(=O)C3CC3)ccc2OC[C@H](C)N(C(=O)CN2CCOCC2)C[C@@H]1C,inactive

row,Compound,activity change
1,CCCCCc1c(Cc2ccccc2)ncn1CCc1ccccc1OC,inactive
2,FC(F)(F)c1cc(-c2cccs2)nc(NCc2ccco2)n1,-2.47%
3,CN(C(=O)C1CCN(c2ncnc3c2nc2n3CCCCC2)CC1)C1CCCCC1,inactive
4,CCN(CC)CCCN=C(N)N,inactive
5,Cc1cccc(C(=O)Nc2ccc3c(c2)C(=O)N(CC(C)C)C3=O)c1,inactive
6,N#Cc1c(NC(=O)CSc2nc3ccccc3c(=O)n2Cc2ccco2)sc2c1CCCC2,-91.1% (active)
7,N#Cc1ccc(C(C(=O)NCc2ccccc2)n2c(=O)c(-c3ccco3)nc3ccccc32)cc1 (stereo unspecified),inactive
8,COc1ccc(NC(=O)C(c2ccncc2)n2c(=O)c(-c3cc4ccccc4[nH]3)nc3ccccc32)cc1 (stereo unspecified),inactive
9,CN1OC[C@@H]2CN[C@H](c3ccc(-c4ccccc4)cc3)C[C@@H]21,inactive
10,C=CCNC(=O)CC12CC3CC(C1)CC(CC(=O)NCC=C)(C3)C2,inactive
11,Nc1nc(C23CC4CC(CC(C4)C2)C3)cs1,inactive
12,CCOc1ccc2c(c1)cc(CN(C(=O)CC)C1CCCCC1)c1nnnn12,1.69%
13,COc1ccc(C)cc1NC(=O)CCS(=O)(=O)c1cccc2nonc12,16.6%
14,O=C(c1cc2cc(Br)cc(Br)c2oc1=O)N1CCOCC1,inactive
15,COc1cc(OC)c(NS(=O)(=O)c2cn(C)cn2)cc1Cl,inactive
16,CC(=O)NS(=O)(=O)c1ccc(NC(=O)/C=C/c2ccccc2Cl)cc1,inactive
17,CC1(C(=O)O)CCCN(C(=O)/C=C/c2ccccc2)C1 (stereo unspecified),inactive
18,CC(=O)Nc1ccc(S(=O)(=O)N(C)CC(=O)NCCC2=CCCCC2)cc1,inactive
19,Cc1ccc(S(=O)(=O)N2C[C@H]3n4c(=O)ccc(=O)n4C[C@H](OC(=O)NC4CCCC4)[C@@]3(O)C2)cc1,inactive
20,CCOC(=O)C1C(C)C(C(C)(C)C)N(S(=O)(=O)c2ccc(C)cc2)C1c1ccccc1 (stereo unspecified),inactive
21,O=C(CCCn1c(=O)oc2ccccc21)Nc1cccnc1,5.91%
22,c1ccc(CSc2ncnc3c2sc2nc(N4CCOCC4)c4c(c23)CCCC4)cc1,-92.8% (active)
23,CCOC(=O)[C@]12CCCC=C1N(CCC1=CCCCC1)C(=O)[C@H](CC(=O)N1CCCCC1)C2,inactive
24,CC(=O)Cc1nsc(NC(=O)c2csc3c2CCCC3)n1,-104% (active)
25,COc1cc2ccccc2cc1C(=O)Nc1ccccc1C,inactive
26,O=C(c1ccc2c(c1)C(=O)N(c1ccc(Cl)cc1)C2=O)N1CCN(c2ccccn2)CC1,-121% (active)

row,Compound,activity change
1,Cc1ccc(S(=O)(=O)N2CC3C(=O)C[C@@H](c4ccccc4Cl)N(S(=O)(=O)c4ccc(C)cc4)C3CC2c2ccccc2)cc1 (stereo partly specified),inactive
2,CC(=O)N1CCC(C(=O)Nc2nc(-c3ccccc3)ns2)CC1,inactive
3,COCCNC(=O)C1C(=O)Nc2ccccc2C(=O)N1c1ccc2c(c1)OCCO2 (stereo unspecified),inactive
4,COC(=O)C1=CN(c2c(C)cc(C)cc2C)C(N)=C(C#N)C1c1cccc(F)c1 (stereo unspecified),inactive
5,CC1=NN(C(C)C)C(=O)C1,-118% (active)
6,CC(=O)C[C@@H]1OC[C@H](CO)N1S(=O)(=O)c1ccc(C)cc1,inactive
7,CC1CC(C)CN(CCCNC(=O)c2csc3c2CCCCC3)C1 (stereo unspecified),inactive
8,CCOC(=O)[C@]12CCCC=C1N(CCC1=CCCCC1)C(=O)[C@H](CC(=O)N1CCSCC1)C2,inactive
9,Cc1ccc2c(C)c(C(=O)N3CCN(c4ccncc4)CC3)oc2c1C,inactive
10,COc1ccc(C(O)C(O)(C(=O)OC(C)C)c2ccc(C)cc2)cc1 (stereo unspecified),inactive
11,CCN(CC)C(=O)CSc1ncnc2c1cnn2-c1ccccc1,-110% (active)
12,O=C(C(=O)N1CCC(c2ccccc2)CC1)c1ccccc1,inactive
13,CS(=O)(=O)N1CCN=C1SCc1ccc(F)cc1,inactive
14,CCCCCNC(=O)C(c1ccc(OC)cc1)n1c(=O)c(-c2ccccc2)nc2ccccc21 (stereo unspecified),inactive
15,Cc1ccc(OCc2nc(C#N)c(N3CCCC3)o2)cc1,-113% (active)
16,CC(C)N1C(=O)c2ccccc2NC(=O)C1C(=O)NCc1cccs1 (stereo unspecified),inactive
17,COc1ccc(-n2ncc3c(SCC(=O)NNC(C)=O)ncnc32)cc1,inactive
18,C=CCNc1nnc(C)c2ccccc12,-110% (active)
19,CS(=O)(=O)N(CC(=O)N1CCc2ccccc2C1)c1ccc(Br)cc1,inactive
20,CCCCCc1c(-c2ccc(OC)c(OC)c2)ncn1CCc1ccccc1OC,inactive
21,Cc1cccc(N(C(=O)c2csnn2)C(C(=O)NCc2ccccc2)c2ccncc2)c1 (stereo unspecified),inactive
22,Cc1ccc2[nH]c(=O)c(COC(=O)c3ccccn3)cc2c1,-7.82%
23,Cc1ccc(C)c(NC(=O)COC(=O)c2nn(C)c(=O)c3ccccc23)c1,inactive
24,CC(C)(C)NC(=O)C(c1ccncc1)N(C(=O)CNC(=O)c1ccco1)c1ccc2c(c1)OCO2 (stereo unspecified),-97.2% (active)
25,CCOC(=O)c1cc2cc(C)ccc2[nH]1,inactive
26,O=c1[nH]n2c(=O)c3c([nH]c2c1N=Nc1ccccc1)CCC3,inactive

row,Compound,activity change
1,COC(=O)[C@@]12C[C@@H](CC(=O)NCCCCc3ccccc3)C(=O)N(Cc3ccccc3)C1=CCC(C)(C)C2,inactive
2,CC(=O)C[C@@H]1OC[C@H](C)N1S(=O)(=O)c1ccc(C)cc1,inactive
3,CCC(c1nnnn1C1CCCC1)N(Cc1cccs1)Cc1cc2cccc(C)c2[nH]c1=O (stereo unspecified),-108% (active)
4,CCOC(=O)c1sc(NC(=O)CCN2CCOCC2)c(C(=O)OCC)c1C,-80.1% (active)
5,CC(OC(=O)c1c(F)cccc1F)C(=O)NCCC1=CCCCC1 (stereo unspecified),inactive
6,CC(NC(=O)C(=O)Nc1nccs1)c1ccccc1 (stereo unspecified),inactive
7,CCCc1ccc(-c2csc(NC(=O)Cc3cccs3)n2)cc1,-105% (active)
8,Cc1ccc2c(c1)N(C(=O)CCC(=O)N1CCc3ccccc3C1)CCO2,-105% (active)
9,Cc1cccc(C(=O)OC(C)CN2CCN(C)CC2)c1 (stereo unspecified),inactive
10,CC(C)CC1(C)NC(=O)N(CC(=O)Nc2ccc3c(c2)OCCO3)C1=O (stereo unspecified),inactive
11,NS(=O)(=O)c1ccc(NC(=S)NC(=O)c2cccnc2)cc1,inactive
12,Cc1ccc(C(=O)Nc2c(-c3ccccc3)[nH][nH]c2=O)cc1,inactive
13,CC(C)(C)n1c(=O)[nH]c2c(c1=O)CCC2,-114% (active)
14,CCOC(=O)[C@]12CCCC=C1N(CCC1=CCCCC1)C(=O)[C@H](CC(=O)N1CCOCC1)C2,inactive
15,COc1c(Br)cc2c(C)c(C(=O)N3CCOCC3)oc2c1Br,-114% (active)
16,O=C(c1c(F)cccc1Cl)N1CCN(c2ccccn2)CC1,inactive
17,CC(=O)Cc1nsc(NC(=O)c2ccc(COc3ccc(C)cc3)o2)n1,inactive
18,c1ccc(COc2nsnc2N2CCOCC2)cc1,inactive
19,CC(CN1CCCCC1)OC(=O)c1ccccc1Cl (stereo unspecified),-96.5% (active)
20,OCCC#Cc1ccc(N2C(c3ccsc3)=Cc3ccc(F)cc3C2c2c[nH]c3ccccc23)cc1 (stereo unspecified),inactive
21,O=C(NC(=O)c1ccc(Cl)c(Cl)c1)OC1CCS(=O)(=O)C1 (stereo unspecified),inactive
22,Cc1onc(-c2ccccc2)c1C(=O)N=C(N)c1ccc(Cl)cc1,inactive
23,COc1ccc(OC)c(NC(=O)Cc2cccs2)c1,inactive
